# Source: PubChem (National Center for Advancing Translational Sciences (NCATS))
# Rows were chosen to be rich in hits. Some 6.1% of all compounds tested hit in one or more screens of this group.
# D1 ag = activates the human D1 dopamine receptor; P21728; HEK293 T-REx D1 cells, calcium flux, agonist mode; activation, % at 2 µM; 360,000 tested, 1% active; in the data active = activation above about 30%
# Target sequence (P21728 whole entry, looked up): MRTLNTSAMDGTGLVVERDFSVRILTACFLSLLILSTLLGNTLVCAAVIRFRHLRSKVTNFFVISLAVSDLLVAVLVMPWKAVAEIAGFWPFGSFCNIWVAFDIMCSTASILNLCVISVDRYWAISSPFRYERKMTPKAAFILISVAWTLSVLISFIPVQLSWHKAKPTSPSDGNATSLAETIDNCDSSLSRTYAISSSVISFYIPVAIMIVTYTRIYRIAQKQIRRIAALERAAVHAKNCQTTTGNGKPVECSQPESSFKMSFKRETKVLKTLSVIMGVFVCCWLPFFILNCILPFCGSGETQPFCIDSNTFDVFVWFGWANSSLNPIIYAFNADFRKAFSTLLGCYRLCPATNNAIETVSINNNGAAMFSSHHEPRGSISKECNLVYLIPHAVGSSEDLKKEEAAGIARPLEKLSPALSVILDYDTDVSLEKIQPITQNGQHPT
#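 Tetracycline-induced HEK293 TREx D1 cells, force-coupled to calcium signalling, were dye-loaded with a no-wash calcium kit. Compound was pin-added after a 10 s baseline. Fluorescence was read kinetically at 1 cycle/s for 180 s, with calcium rises flagged as agonism.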
# D1 antagonist = antagonists of human D1 dopamine receptor | activity change, negative = inhibition, % at 10 µM | HEK293 TREx D1 cells, calcium flux, dopamine EC80; active compounds read low | 360,000 tested, 3.2% active; in the data active = activity change below about -30%
#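 After overnight tetracycline induction at 30 C, force-coupled D1 HEK293 cells took up a no-wash calcium dye at room temperature. Compounds were added and monitored 180 s, and the response to EC80 dopamine was then recorded.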
# D3 antag = antagonists of human D3 dopamine receptor; P35462; D3R cells, DiscoveRx beta-arrestin luminescence, antagonist mode; active compounds read low; max response, negative = inhibition, %; 360,000 tested, 2.5% active; AID 652054; in the data active = max response below about -50%; inconclusive = no clear call, values can overlap the other calls
#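 Cells plated overnight at 1500 cells/well, then exposed to library compounds with dopamine controls for 90 minutes at 37 degrees C. DiscoveRx reagent added for 30–60 minutes at room temperature; luminescence read, quantitative HTS format.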
# ERG-DNA inh = ERG Ets/DNA interaction inhibition. fluorescence polarization, His-ERG Ets domain / labelled DNA. AID 624246. P11308. Potency, µM (titrated, usually from 76.9 µM), usual class: inhibitors. 370,000 tested, 0.028% active; active = well fitted inhibition curve with a large enough effect in the polarisation, with a control signal flat; inconclusive = small, poorly fitted or top-dose-only effect, or effect the other way, or a change in a side signal; inactive = no such curve, though single readings can be large or run the other way; the % refers to the polarisation;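 note: polarization taken with two DNA probes labelled with fluorescein and Texas red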
#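 His-tagged ERG Ets domain (1 uM in the protein solution; 300mM KCl, 50mM Tris-HCl, 1mM EDTA, 1mM DTT, pH 7.5) received compound, then a probe mix of 5 nM fluorescein-DNA and 100nM Texas-615-DNA. Fluorescence polarization was read for both dyes.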
# D3 ag = activates the human D3 dopamine receptor | P35462 | max activation, % | AID 652048 | 410,000 tested, 0.58% active | D3R DiscoveRx beta-arrestin cells, luminescence, 90 min; in the data active = max activation above about 30%
#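 Agonist-mode cell screen: cells plated at 1500/well and incubated overnight at 37 °C, then exposed to library compounds for 90 min at 37 °C. Detection reagent was added for 30–60 min at room temperature, and luminescence was read.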
# D1 PAM = human D1 dopamine receptor positive modulation. potentiation, % at 10 µM. P21728. 360,000 tested, 0.036% active. HEK293 TREx D1 cells, calcium flux, dopamine EC20 potentiation; in the data active = potentiation above about 30%
# Hits are given with their value; i = inactive; ? = inconclusive; nt = no result given; ! = a repeat was not active.
SMILES,D1 ag,D1 antagonist,D3 antag,ERG-DNA inh,D3 ag,D1 PAM
CCN(CC)C(=O)CC(c1ccc2c(c1)OCO2)c1c(OC)cc(OC)c2ccc(=O)oc12 (stereo not given),i,-38,i,i,i,i
COc1ccccc1/C=C/C(=O)c1ccccc1,i,i,i,i,i,i
COc1cccc(CNCc2ccc(OC)c3ccccc23)c1OC,50,-41,i,i,i,i
Brc1ccccc1OCCCN1CCCCCC1,i,-60,-82,i,i,i
CC(=O)N(CCC(Cc1ccccc1)c1ccc2c(c1)OCO2)Cc1ccc(Cl)cc1 (stereo not given),i,i,?,i,i,i
O=S(=O)(Nc1ccccc1)c1ccc(NS(=O)(=O)c2c(F)cccc2F)cc1,i,i,i,i,41,i
C/C(=N\Nc1ccc(C#N)cc1[N+](=O)[O-])c1ccc(C)o1,i,i,i,?,i,i
Cn1cc(CN2CCCC(CNS(=O)(=O)c3cccc4cccnc34)C2)cn1 (stereo not given),i,i,i,i,i,i
Cc1nnc(SCC(=O)NCc2ccccc2Cl)n(N)c1=O,i,i,i,nt,i,i
COc1ccc(C2(O)CCN(CCCCOc3ccccc3)CC2)cc1,36,i,-90,i,i,i
CN(C)C/C=C/C(O)(c1ccccc1)c1ccccc1,i,i,i,i,i,i
Cc1cc(C)c(C#N)c(N2CCN(c3ccc(F)cc3)CC2)n1,i,i,i,i,i,i
CC1(C)CC(=O)C=C(c2ccc(Oc3ccccc3)cc2)C1,i,nt,-65,i,i,i
CCOC(=O)c1cccc(NC(=O)C2CCCN2S(=O)(=O)c2cccc3cccnc23)c1 (stereo not given),i,i,i,i,i,i
COC(=O)c1ccc(OC)c(Cn2c(=O)n(-c3cccc(Cl)c3)c(=O)c3c4c(sc32)CN(C(C)=O)CC4)c1,i,-40,nt,i,i,i
Cc1noc(C)c1COc1ccccc1C(=O)NC(C)CCc1ccccc1 (stereo not given),nt,nt,i,i,i,nt
CCc1cc2cc(C)cc(C)c2nc1SCC(=O)N1CCN(C(=O)c2ccco2)CC1,i,i,i,i,i,i
COc1ccc(NC(=S)NCc2cccnc2)cc1,i,-31,i,i,i,i
C=CCn1c(SCC(=O)c2c(N)n(C)c(=O)n(C)c2=O)nnc1-c1ccncc1,i,i,i,i,i,i
CC(C)c1ccc(NC(=O)CSc2n[nH]c(=O)n2C2CC2)cc1,i,i,i,i,i,i
COc1ccc(Cl)cc1NC(=O)COC(=O)C1CC1,i,i,i,i,i,i
CCC(C(=O)NC1CCCC1)N(C(=O)Cn1nnc(-c2ccc(C)o2)n1)c1cccc(O)c1 (stereo not given),i,i,i,i,i,i
CS(=O)c1nc(-c2ccc(Br)cc2)cc(-c2ccccc2)c1C#N (stereo not given),i,i,-56,nt,i,i
CCN1/C(=C2/SC(=S)N(NC(C)=O)C2=O)Sc2ccc(Cl)cc21,i,i,i,i,i,i
NC(=O)CS(=O)(=O)c1nc2ccccc2n1Cc1ccccn1,i,-38,i,i,i,i
SMILES,D1 ag,D1 antagonist,D3 antag,ERG-DNA inh,D3 ag,D1 PAM
COc1ccccc1CN(Cc1ccco1)S(=O)(=O)c1ccc(-n2cnnn2)c(OC)c1,i,-33,i,nt,i,i
COc1cc(CNC(C)c2ccccc2)cc(Cl)c1OCC(=O)Nc1ccccc1 (stereo not given),64,nt,i,i,i,i
Clc1ccccc1OCCCCN1CCNCC1,i,i,?,i,i,i
O=C(NCCCN1CCN(c2ccccc2F)CC1)c1sc2ncccc2c1-n1cccc1,i,-38,nt,i,i,i
O=C(CSc1nnc(-c2cnccn2)n1Cc1ccco1)c1ccc(Cl)cc1,i,i,-63.4,i,i,i
CSc1ccccc1NC(=O)c1ccc(CN2CCOCC2)cc1,i,i,i,i,i,i
N#C/C(=C\N1CCN(Cc2ccc3c(c2)OCO3)CC1)c1nc2ccccc2s1,i,i,i,i,i,i
Nc1c(S(=O)(=O)c2cccs2)c2nc3ccccc3nc2n1CCc1ccccc1,i,i,nt,nt,nt,i
CC(=O)C1=C(O)C(=O)N(c2cccc(C(=O)O)c2)C1c1ccccc1F (stereo not given),i,-87,i,nt,i,i
CC1CCN(S(=O)(=O)c2ccc3c(c2)CC(C)N3C(=O)C2CCC2)CC1 (stereo not given),i,-34,i,i,i,i
CCN(CC)C(=O)COc1ccc(N(C)S(=O)(=O)c2ccc(NC(C)=O)cc2)cc1,i,-38,i,i,i,i
CC1Oc2ccccc2N(CC(=O)NC2CCCC2)C1=O (stereo not given),i,i,i,i,i,i
O=C(CCCCCN1C(=O)CCC1=O)Nc1ncn[nH]1,i,i,-53,i,i,i
O=C(CN1CCc2ccccc2C1)N1CCN(S(=O)(=O)c2ccccc2)CC1,i,-35,?,i,i,i
Cn1cnnc1SCC(=O)c1ccc2c(c1)NC(=O)CO2,i,i,i,i,i,i
Cc1onc(-c2ccccc2Cl)c1C(=O)Nc1sc2c(c1C#N)CCC2,i,i,i,i,i,i
C[C@H](O)[C@@H]1CN2CCc3c([nH]c4ccccc34)[C@@H]2C[C@@H]1N(C)C(=O)Nc1cccc2ccccc12,nt,nt,-58,nt,i,nt
CC(C)C1N(C(=O)CN2CCCC2)CCN1S(=O)(=O)c1ccccc1 (stereo not given),i,-45,i,i,i,i
CCn1c(N2CCN(C(=S)NCCc3ccccc3)CC2)nc2ccccc21,i,-36,?,i,i,i
CCOC(=O)N1CCN(c2c(N3CCN(C(=O)OCC)CC3)c(=O)c2=O)CC1,i,i,i,i,i,i
Cc1ccccc1-c1nn(-c2ccccc2)cc1C(=O)NCC(c1ccco1)N1CCCC1 (stereo not given),i,i,i,i,i,i
Cc1nnc(SCC(=O)N2CCCC2)n1-c1ccc(F)cc1,nt,nt,i,i,i,nt
COc1ccc(NC(=O)CSc2oc(-c3cccs3)nc2S(=O)(=O)c2ccccc2)c(OC)c1,i,i,nt,i,59,i
O=C(O)Cc1ccc(NC2(c3ccccc3)C(=O)c3ccccc3C2=O)cc1,i,i,nt,i,i,i
Cc1ccc(CN(C)C(=O)c2cc(Br)c(Br)s2)o1,i,-35.1,i,i,i,i
C/C(=N\NC(=O)c1ccc(Cl)cc1)c1cccc(NC(=O)c2cccnc2)c1,i,i,i,i,i,i
COc1cc(/C=C(\C#N)c2nc3ccc(C)cc3[nH]2)c([N+](=O)[O-])cc1OC,i,i,-52,i,i,i
COc1ccc(CNC(=O)C/C(C)=N/NC(=O)c2cnccn2)cc1,35,i,i,i,i,i
